Test results as given in PubChem BioAssay (EPA / NIEHS).
Values joined by “and” are separate entries in the source; they are usually repeats but may differ in a detail not shown here. Identical values can stand only once. The source holds several records for some structures; these can differ, active in one and inactive in another. Active and inactive are the calls of the source. How the source made its calls: active means hit-call score of the fitted dose curve at least 0.9, where 1 is the maximum; inactive means score below 0.9.

Key:
[1] = ATG_RORE_CIS: Attagene CIS-FACTORIAL HepG2 Assay for human RAR-related Orphan Receptor Element (RORE) (AID 2282959); details: HepG2 Attagene cis-factorial RORE reporter, mRNA; actives raise or lower the signal
How it was run: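 Transiently transfected HepG2 reporter cells were treated 24 h. Reporter transcripts were detected by RT-PCR and capillary electrophoresis, with bidirectional fitting against DMSO.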

[2] = target: Transcription factor Sp1 (Homo sapiens) (UniProt P08047); experiment: ATG_Sp1_CIS: Attagene CIS-FACTORIAL HepG2 Assay for human Specificity Protein 1 (Sp1) (AID 2282961); details: HepG2 Sp1 cis-reporter transcription, actives raise or lower the signal
Chain of Transcription factor Sp1 (Homo sapiens) (P08047 whole entry, looked up, the tested form may be a part): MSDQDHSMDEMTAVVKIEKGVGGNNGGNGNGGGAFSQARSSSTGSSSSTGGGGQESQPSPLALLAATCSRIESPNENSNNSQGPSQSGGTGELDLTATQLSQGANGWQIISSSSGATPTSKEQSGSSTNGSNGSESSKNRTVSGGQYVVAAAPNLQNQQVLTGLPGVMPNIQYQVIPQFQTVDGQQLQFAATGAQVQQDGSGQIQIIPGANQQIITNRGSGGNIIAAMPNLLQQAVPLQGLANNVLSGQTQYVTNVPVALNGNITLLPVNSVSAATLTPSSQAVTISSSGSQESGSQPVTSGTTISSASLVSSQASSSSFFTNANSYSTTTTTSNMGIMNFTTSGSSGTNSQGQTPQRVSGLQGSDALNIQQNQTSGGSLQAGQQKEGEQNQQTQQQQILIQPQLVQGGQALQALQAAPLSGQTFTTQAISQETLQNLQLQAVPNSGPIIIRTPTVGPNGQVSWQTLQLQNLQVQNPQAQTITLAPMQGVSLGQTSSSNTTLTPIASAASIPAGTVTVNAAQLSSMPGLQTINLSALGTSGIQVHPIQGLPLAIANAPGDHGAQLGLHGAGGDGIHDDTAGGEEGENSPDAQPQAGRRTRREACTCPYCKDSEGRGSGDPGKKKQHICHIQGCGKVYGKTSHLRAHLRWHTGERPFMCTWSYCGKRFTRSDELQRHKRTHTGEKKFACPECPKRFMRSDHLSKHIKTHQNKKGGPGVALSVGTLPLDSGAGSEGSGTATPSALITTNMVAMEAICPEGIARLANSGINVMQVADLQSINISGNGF
How it was run: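 Endpoint reflects endogenous Sp1 transcriptional activity, not an exogenous fusion protein: HepG2 cells with transfected cis-regulated reporters, 24 h dosing, RT-PCR/capillary electrophoresis mRNA read-out, DMSO-normalised bidirectional fit.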

[3] = ATG_SREBP_CIS: Attagene CIS-FACTORIAL HepG2 Assay for human Sterol Regulatory Element Binding (SREBP) (AID 2282962); details: HepG2 Attagene cis-factorial SREBP reporter, mRNA; actives raise or lower the signal
How it was run: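 HepG2 cells transiently transfected with multiplexed cis-promoter reporter units sensing endogenous transcription factors; reporter mRNA measured 24 h after dosing by RT-PCR, 6-FAM labeling, HpaI digestion and capillary electrophoresis. Bidirectional fit versus DMSO.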

[4] = target: Signal transducer and activator of transcription 3 (Homo sapiens) (UniProt P40763); experiment: ATG_STAT3_CIS: Attagene CIS-FACTORIAL HepG2 Assay for human Signal Transducer and Activator of Transcription 3 (STAT3) (AID 2282963); details: HepG2, Attagene cis-factorial STAT3 reporter transcription; actives raise or lower the signal
Chain of Signal transducer and activator of transcription 3 (Homo sapiens) (P40763 whole entry, looked up): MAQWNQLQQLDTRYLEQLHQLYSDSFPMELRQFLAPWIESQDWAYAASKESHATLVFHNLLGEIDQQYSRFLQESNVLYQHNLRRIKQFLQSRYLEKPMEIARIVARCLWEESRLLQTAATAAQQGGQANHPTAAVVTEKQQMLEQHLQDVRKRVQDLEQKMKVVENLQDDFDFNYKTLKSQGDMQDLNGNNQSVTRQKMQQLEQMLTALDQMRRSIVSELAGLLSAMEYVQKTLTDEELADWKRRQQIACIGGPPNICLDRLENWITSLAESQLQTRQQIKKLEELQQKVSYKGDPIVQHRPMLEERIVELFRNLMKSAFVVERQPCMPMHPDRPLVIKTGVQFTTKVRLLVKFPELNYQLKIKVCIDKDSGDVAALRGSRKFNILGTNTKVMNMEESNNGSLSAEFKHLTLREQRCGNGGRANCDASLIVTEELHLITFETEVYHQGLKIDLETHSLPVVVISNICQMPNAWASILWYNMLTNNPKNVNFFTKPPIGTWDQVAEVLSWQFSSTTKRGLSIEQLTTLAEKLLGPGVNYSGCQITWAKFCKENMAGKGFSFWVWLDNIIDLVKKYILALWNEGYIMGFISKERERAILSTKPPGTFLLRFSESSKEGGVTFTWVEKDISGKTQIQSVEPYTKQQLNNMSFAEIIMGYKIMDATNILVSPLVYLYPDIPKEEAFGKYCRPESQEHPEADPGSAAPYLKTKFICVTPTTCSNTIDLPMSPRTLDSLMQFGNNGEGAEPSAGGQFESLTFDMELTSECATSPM
How it was run: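 HepG2 cells transiently transfected with multiple cis-element-driven reporter units report endogenous transcription factor activity. After 24 h compound exposure, reporter mRNA is measured by RT-PCR, 6-FAM labelling, HpaI digestion and capillary electrophoresis. Fitted bidirectionally versus DMSO.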

[5] = ATG_TA_CIS: Attagene CIS-FACTORIAL HepG2 Assay for human TA Basal Promoter (AID 2282964); details: HepG2 Attagene CIS-factorial TA basal promoter reporter; actives raise or lower the signal
How it was run: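 Transient MRTU transfection of HepG2 preceded 24 h compound exposure. Reporter mRNA levels were then read by RT-PCR with capillary electrophoresis, and this background-control endpoint was fitted bidirectionally to DMSO.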

[6] = ATG_TCF_b_cat_CIS: Attagene CIS-FACTORIAL HepG2 Assay for human T-Cell-Factor with beta-catenin (TCF/b-cat) (AID 2282965); details: HepG2 TCF/beta-catenin cis-reporter transcription, actives raise or lower the signal
How it was run: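 HepG2 cells transiently transfected with cis-promoter-driven multiplexed reporter units; reporter mRNA measured 24 h after dosing by RT-PCR, FAM labelling, HpaI digestion and capillary electrophoresis. Bidirectional fitting relative to DMSO baseline.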

[7] = ATG_TAL_CIS: Attagene CIS-FACTORIAL HepG2 Assay for human TAL Basal Promoter (AID 2282966); details: HepG2 Attagene cis-factorial TAL promoter reporter; actives raise or lower the signal;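 further: background control endpoint measuring basal TAL promoter reporter mRNA not a specific factor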
How it was run: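 Steps: transfect HepG2 with multiple reporter transcription units; dose 24 h; isolate RNA, reverse-transcribe, PCR-amplify, label with 6-FAM, digest with HpaI; resolve by capillary electrophoresis. Bidirectional fitting against DMSO baseline.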

[8] = ATG_VDRE_CIS: Attagene CIS-FACTORIAL HepG2 Assay for human Vitamin D Receptor Element (VDRE) (AID 2282968); details: HepG2 VDRE cis-reporter transcription, actives raise or lower the signal
How it was run: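 Transiently transfected HepG2 cells carrying cis-regulated reporter transcription units were exposed for 24 h. Reporter mRNA was measured by RT-PCR with fluorescent labelling and capillary electrophoresis, and fitted in both directions against DMSO.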

[9] = ATG_Sox_CIS: Attagene CIS-FACTORIAL HepG2 Assay for human SRY-box transcription factor (SOX) (AID 2282960); details: HepG2 Attagene cis-factorial SOX reporter, mRNA; actives raise or lower the signal
How it was run: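 Gain- or loss-of-signal endpoint, fitted bidirectionally with DMSO as negative control. Based on reporter mRNA from transfected HepG2 cells harvested 24 h post-treatment and quantified via RT-PCR and capillary electrophoresis.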

[10] = ATG_TGFb_CIS: Attagene CIS-FACTORIAL HepG2 Assay for human Transforming Growth Factor (TGF) (AID 2282967); details: HepG2 Attagene CIS TGFb reporter, mRNA transcription; actives raise or lower the signal
How it was run: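 After a 24-hour incubation with compound, transfected HepG2 cells were lysed for RNA; reporter cDNA was amplified, fluorescently end-labeled and separated by CE. DMSO served as baseline for bidirectional fits.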

Measured: AC50

O=C(O)C(F)(F)OC(F)(F)C(F)(F)OC(F)(F)C(F)(F)OC(F)(F)C(F)(F)C(F)(F)C(F)(F)F
inactive: [2] | [3] | [4] | [5] | [7]
active: [1] 45.4 µM and 21.6 µM | [2] 31.8 µM | [6] 25.9 µM and 24.4 µM | [8] 13.1 µM and 30 µM

CC(=O)CC(C)C
inactive: [1] | [9] | [2] | [3] | [4] | [5] | [6] | [7] | [8]

COC(=O)C(F)(F)C(F)(F)C(F)(F)C(F)(F)C(F)(F)F
inactive: [1] | [9] | [2] | [3] | [4] | [5] | [6] | [7] | [8]

CCCCCCCCCCCC[N+](C)(C)Cc1ccccc1
inactive: [1] | [2] | [3] | [4] | [5] | [6] | [7] | [10] | [8]
active: [2] 6.43 µM | [5] 17.7 µM | [8] 13.2 µM

Oc1cc2ccccc2cc1O
inactive: [1] | [9] | [2] | [3] | [4] | [5] | [6] | [7] | [8]

Clc1ccc(Nc2nnc(Cc3ccncc3)c3ccccc23)cc1
inactive: [9] | [2] | [3] | [4] | [10]
active: [1] 15.8 µM | [5] 23.2 µM | [6] 11 µM | [7] 11.2 µM | [8] 7.35 µM

C=CC(=O)OCCN(CC)CC
inactive: [1] | [9] | [2] | [4] | [5] | [6] | [7] | [10]
active: [3] 61.8 µM | [8] 62.9 µM

CCc1ccccc1O
inactive: [1] | [9] | [2] | [3] | [4] | [5] | [6] | [7]
active: [8] 27.9 µM

COC1=CC(=O)C[C@@H](C)[C@]12Oc1c(Cl)c(OC)cc(OC)c1C2=O
inactive: [1] | [9] | [2] | [3] | [4] | [5] | [7] | [8]
active: [6] 20.4 µM

CCCCCCC(C)(C)C(=O)O
active: [8] 73.2 µM
inactive: [1] | [9] | [2] | [3] | [4] | [5] | [6] | [7]

Cc1ccc(N=Nc2c(O)ccc3ccccc23)c(C)c1
inactive: [1] | [9] | [2] | [3] | [4] | [5] | [6] | [7] | [10]
active: [8] 2.55 µM

Oc1c(Cl)cc(Cl)cc1Sc1cc(Cl)cc(Cl)c1O
active: [1] 2.56 µM | [8] 3.4 µM
inactive: [9] | [2] | [3] | [4] | [5] | [6] | [7] | [10]

FC(F)=C(F)C(F)(F)C(F)(F)C(F)(F)C(F)F
inactive: [1] | [9] | [2] | [3] | [4] | [5] | [6] | [7] | [8]

CS(=O)(=O)c1ccc([C@@H](CC2CCCC2)C(=O)Nc2cnccn2)cc1Cl
active: [1] 60.2 µM | [2] 160 µM | [3] 136 µM | [5] 100 µM | [6] 50.6 µM | [7] 148 µM
inactive: [4] | [10]

FC(F)(F)C1(F)C(F)(F)C(F)(F)C(F)(F)C1(F)F
inactive: [1] | [9] | [2] | [3] | [4] | [5] | [6] | [7] | [10] | [8]

CC1CCC(CO)CC1 (stereo not drawn)
inactive: [1] | [9] | [2] | [3] | [4] | [5] | [6] | [7] | [10] | [8]

OCCN1CN(CCO)CN(CCO)C1
inactive: [1] | [3] | [4] | [5] | [6] | [7] | [8]
active: [9] 150 µM | [2] 144 µM

CC(O)COc1ccccc1 (stereo not drawn)
inactive: [1] | [9] | [2] | [3] | [4] | [5] | [6] | [7] | [8]

OCC(CO)(CBr)CBr
inactive: [9] | [2] | [3] | [4] | [5] | [6] | [7] | [10]

CCC(=O)O
inactive: [1] | [2] | [3] | [4] | [5] | [6] | [7] | [10] | [8]

O=C(CCCN1CCC(O)(c2ccc(Cl)cc2)CC1)c1ccc(F)cc1
inactive: [6] | [10]
active: [1] 52.4 µM | [2] 33.4 µM | [3] 5.07 µM | [4] 59.5 µM | [5] 33.4 µM | [7] 53.8 µM

O=C1NS(=O)(=O)c2ccccc21
inactive: [9] | [2] | [3] | [4] | [5] | [6] | [7]

COC(O)c1ccccc1 (stereo not drawn)
inactive: [1] | [2] | [3] | [4] | [5] | [6] | [7] | [10] | [8]

CCCCCc1ccc(O)cc1
inactive: [1] | [2] | [3] | [4] | [5] | [6] | [7] | [10] | [8]

O=P(O)(O)CCC(F)(F)C(F)(F)C(F)(F)C(F)(F)C(F)(F)C(F)(F)F
inactive: [1] | [2] | [3] | [4] | [5] | [6] | [7] | [10] | [8]

CCc1cccc(CC)c1NC(=O)C(=O)O
inactive: [1] | [2] | [3] | [4] | [5] | [6] | [7] | [10] | [8]
